Results on 14 molecules are retold here after PubChem BioAssay (NCATS).

Experiment [1] concerns the target DNA dC->dU-editing enzyme APOBEC-3G (Homo sapiens) (UniProt Q9HC16). As to the kind of experiment: qHTS for inhibitors of Vif-A3G interactions: Validation (AID 588379). The essentials:
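HeLa cells stably expressing Vif and A3G-eYFP, 700 cells/well, incubated overnight at 37 deg C, then exposed to compound overnight at 37 deg C. Inhibition of Vif-mediated degradation read as increased yellow fluorescence (Ex 488/Em 500-530) by laser-scanning cytometry.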

Experiment [2] deals with Estrogen receptor (Homo sapiens) (UniProt P03372). Description: qHTS assay for small molecule agonists of estrogen receptor alpha signaling (AID 588514; calls by dose curve; note: nearly all actives have a fitted effect of over 70% in size). The essentials: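 ER-alpha-UAS-bla GripTite HEK293 cells, 5000/well in 2% charcoal/dextran-stripped FBS medium, treated with compound titrations 18 h at 37 C. CCF4 beta-lactamase read by fluorescence after 2 h RT; normalised to 20 nM 17-beta-estradiol (100%) and DMSO (0%), Hill fit for EC50 and efficacy.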
Estrogen receptor (Homo sapiens), sequence (P03372 whole entry, looked up): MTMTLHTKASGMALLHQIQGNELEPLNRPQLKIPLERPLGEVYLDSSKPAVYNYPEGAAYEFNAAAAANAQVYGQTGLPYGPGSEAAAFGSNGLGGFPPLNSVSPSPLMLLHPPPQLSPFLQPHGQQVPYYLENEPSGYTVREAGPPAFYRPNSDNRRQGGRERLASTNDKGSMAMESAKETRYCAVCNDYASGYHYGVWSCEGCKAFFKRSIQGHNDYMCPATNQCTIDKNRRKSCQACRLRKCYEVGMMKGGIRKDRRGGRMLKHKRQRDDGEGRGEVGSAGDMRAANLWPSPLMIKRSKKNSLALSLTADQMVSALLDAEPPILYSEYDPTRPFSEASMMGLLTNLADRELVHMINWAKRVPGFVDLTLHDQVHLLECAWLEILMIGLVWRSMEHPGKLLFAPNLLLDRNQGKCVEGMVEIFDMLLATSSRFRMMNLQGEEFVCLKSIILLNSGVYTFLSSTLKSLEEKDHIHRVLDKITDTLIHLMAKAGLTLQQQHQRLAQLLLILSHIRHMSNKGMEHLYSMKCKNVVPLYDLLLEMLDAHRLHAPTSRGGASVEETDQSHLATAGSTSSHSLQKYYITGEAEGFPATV
A general note: In qHTS, concentration-response curves come from the screen itself.

Experiment [3] has as its target Ubiquitin carboxyl-terminal hydrolase 1 (Homo sapiens) (UniProt O94782). Description: Inhibitors of USP1/UAF1: Pilot qHTS (AID 504865). Note: nearly all actives have a fitted effect of over 35% in size. Note: potency is the fitted concentration of half-maximal effect. The essentials:
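USP1/UAF1 complex (1nM) preincubated with compound 15 min at room temperature, then Ub-Rho substrate (150nM final) added. Fluorescence read kinetically at 480/540 nm, 6 reads every 60 seconds. Buffer: 50mM HEPES pH 7.8, 0.5mM EDTA, 0.1 mg/ml BSA, 1mM TCEP, 0.01% Tween-20.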

Experiment [4] has as its target Glucocorticoid receptor (Homo sapiens) (UniProt P04150). As to the kind of experiment: qHTS assay for small molecule agonists of glucocorticoid receptor signaling (AID 588532; active = well fitted curve in the direction sought with a large enough effect in the signal ratio, with a control signal flat; the % refers to the signal ratio). The following applies: HeLa MMTV-bla, beta-lactamase ratio, agonist, 18 h; hits give high values; percent of dexamethasone control, DMSO zero. The essentials:
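Titration series, up to 92 uM, applied to GRE-bla HeLa cells for 18 h at 37 C. Detection by CCF4 FRET substrate after 2 h at RT.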

For experiment [5] the target is unchanged. Description: qHTS assay for small molecule antagonists of glucocorticoid receptor signaling (AID 588533; active = well fitted inhibition curve with a large enough effect in the signal ratio, with a control signal flat, not every such curve was filed as active; the % refers to the signal ratio;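 note: cells stimulated with 2 nM dexamethasone as agonist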). The essentials: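 Antagonist-mode qHTS: compound titrations added to GRE-bla HeLa cells, then dexamethasone 2 nM final; 18 h, 37 C. CCF4 FRET fluorescence normalized to dexamethasone and DMSO; IC50 from Hill fit.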
Experiment [6] deals with Androgen receptor (Homo sapiens) (UniProt P10275). Description: qHTS assay for small molecule agonists of androgen receptor signaling (AID 588515; active = well fitted curve in the direction sought with a large enough effect in the signal ratio, with a control signal flat; the % refers to the signal ratio). Conditions: AR-UAS-bla HEK293, beta-lactamase ratio, agonist 16 h; hits give high values. The essentials:
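EC50 and efficacy came from Hill fits of titrations (up to 92 uM) normalized to 30 nM R1881 as 100% and DMSO as 0%. Compound exposure was 16 h at 37 C on AR-UAS-bla HEK293 cells, with a 405/460/530 nm CCF4 fluorescence read.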

For experiment [7] the target is unchanged. Description: qHTS assay for small molecule antagonists of androgen receptor signaling (AID 588516; active = well fitted curve in the direction sought with a large enough effect in the signal ratio, with a control signal flat, not every such curve was filed as active; the % refers to the signal ratio). The essentials: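 AR-UAS-bla-GripTite HEK 293 cells (2000/well, 5 h at 37 C) received compound titrations, then R1881 at 10 nM final; after 16 h at 37 C, CCF4 dye 2 h RT, beta-lactamase fluorescence read; IC50 from Hill fits.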

Each structure is given as a SMILES string. Values joined by “and” are separate entries in the source; they are usually repeats but may differ in a detail not shown here. Equal entries are not always repeated. Unmarked numbers belong to inactive results. Inconclusive results are not listed. Where a call stands in place of a potency, no number is given. Active and inactive are the calls of the source. Unless noted, calls come from the whole dose curve; as a rule, active = well fitted inhibition curve with a large enough effect; inconclusive = small, poorly fitted or top-dose-only effect; inactive = flat fitted curve, though single readings scatter.

DNA dC->dU-editing enzyme APOBEC-3G (Homo sapiens), sequence (Q9HC16 whole entry, looked up): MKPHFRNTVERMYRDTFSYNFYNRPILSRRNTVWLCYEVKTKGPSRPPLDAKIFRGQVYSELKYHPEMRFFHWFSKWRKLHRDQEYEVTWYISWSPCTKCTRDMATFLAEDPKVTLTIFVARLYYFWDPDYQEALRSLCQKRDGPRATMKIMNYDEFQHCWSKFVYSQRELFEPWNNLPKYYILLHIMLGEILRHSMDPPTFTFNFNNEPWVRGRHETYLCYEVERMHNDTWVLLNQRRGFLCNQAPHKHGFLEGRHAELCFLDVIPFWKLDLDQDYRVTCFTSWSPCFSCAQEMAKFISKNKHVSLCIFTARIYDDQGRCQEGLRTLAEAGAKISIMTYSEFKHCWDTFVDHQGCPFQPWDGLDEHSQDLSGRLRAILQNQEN
Ubiquitin carboxyl-terminal hydrolase 1 (Homo sapiens), sequence (O94782 whole entry, looked up): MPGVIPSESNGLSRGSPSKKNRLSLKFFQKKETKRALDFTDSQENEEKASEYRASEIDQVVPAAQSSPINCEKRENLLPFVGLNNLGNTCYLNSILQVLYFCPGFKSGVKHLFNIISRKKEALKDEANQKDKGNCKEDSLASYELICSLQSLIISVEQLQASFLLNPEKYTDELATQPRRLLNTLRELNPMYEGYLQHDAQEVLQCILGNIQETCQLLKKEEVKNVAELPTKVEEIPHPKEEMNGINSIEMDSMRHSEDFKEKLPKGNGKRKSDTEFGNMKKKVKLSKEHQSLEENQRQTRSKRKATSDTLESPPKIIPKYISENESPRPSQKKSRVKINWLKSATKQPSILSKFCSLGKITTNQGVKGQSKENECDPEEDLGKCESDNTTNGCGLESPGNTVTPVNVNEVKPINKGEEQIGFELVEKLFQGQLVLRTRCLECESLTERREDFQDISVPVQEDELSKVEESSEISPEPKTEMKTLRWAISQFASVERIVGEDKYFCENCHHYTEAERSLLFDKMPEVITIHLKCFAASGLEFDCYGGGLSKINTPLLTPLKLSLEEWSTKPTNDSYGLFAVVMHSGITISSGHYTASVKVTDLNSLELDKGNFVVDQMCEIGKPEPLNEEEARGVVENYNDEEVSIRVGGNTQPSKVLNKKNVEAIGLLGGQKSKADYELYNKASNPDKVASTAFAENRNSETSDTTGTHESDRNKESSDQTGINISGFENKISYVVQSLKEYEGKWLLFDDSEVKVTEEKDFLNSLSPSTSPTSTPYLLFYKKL
Glucocorticoid receptor (Homo sapiens), sequence (P04150 whole entry, looked up): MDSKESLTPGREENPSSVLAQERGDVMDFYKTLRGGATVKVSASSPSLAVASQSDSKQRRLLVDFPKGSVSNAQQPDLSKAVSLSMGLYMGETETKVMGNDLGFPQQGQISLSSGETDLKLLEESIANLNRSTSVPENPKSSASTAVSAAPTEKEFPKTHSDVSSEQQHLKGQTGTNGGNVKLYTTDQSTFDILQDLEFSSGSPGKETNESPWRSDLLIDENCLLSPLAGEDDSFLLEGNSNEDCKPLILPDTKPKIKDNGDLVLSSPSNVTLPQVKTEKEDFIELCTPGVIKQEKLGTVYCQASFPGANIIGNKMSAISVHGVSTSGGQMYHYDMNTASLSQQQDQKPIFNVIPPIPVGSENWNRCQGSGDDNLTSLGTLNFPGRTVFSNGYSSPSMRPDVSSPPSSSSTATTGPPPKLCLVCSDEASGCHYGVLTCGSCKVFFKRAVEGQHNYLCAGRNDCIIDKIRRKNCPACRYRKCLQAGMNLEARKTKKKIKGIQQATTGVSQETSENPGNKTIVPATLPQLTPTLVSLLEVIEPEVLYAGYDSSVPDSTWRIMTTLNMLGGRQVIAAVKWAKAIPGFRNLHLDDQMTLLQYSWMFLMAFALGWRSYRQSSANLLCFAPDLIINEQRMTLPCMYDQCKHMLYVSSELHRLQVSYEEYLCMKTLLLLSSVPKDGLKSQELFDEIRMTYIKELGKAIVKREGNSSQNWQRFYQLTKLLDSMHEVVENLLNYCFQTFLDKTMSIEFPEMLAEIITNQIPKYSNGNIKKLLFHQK
Androgen receptor (Homo sapiens), sequence (P10275 whole entry, looked up): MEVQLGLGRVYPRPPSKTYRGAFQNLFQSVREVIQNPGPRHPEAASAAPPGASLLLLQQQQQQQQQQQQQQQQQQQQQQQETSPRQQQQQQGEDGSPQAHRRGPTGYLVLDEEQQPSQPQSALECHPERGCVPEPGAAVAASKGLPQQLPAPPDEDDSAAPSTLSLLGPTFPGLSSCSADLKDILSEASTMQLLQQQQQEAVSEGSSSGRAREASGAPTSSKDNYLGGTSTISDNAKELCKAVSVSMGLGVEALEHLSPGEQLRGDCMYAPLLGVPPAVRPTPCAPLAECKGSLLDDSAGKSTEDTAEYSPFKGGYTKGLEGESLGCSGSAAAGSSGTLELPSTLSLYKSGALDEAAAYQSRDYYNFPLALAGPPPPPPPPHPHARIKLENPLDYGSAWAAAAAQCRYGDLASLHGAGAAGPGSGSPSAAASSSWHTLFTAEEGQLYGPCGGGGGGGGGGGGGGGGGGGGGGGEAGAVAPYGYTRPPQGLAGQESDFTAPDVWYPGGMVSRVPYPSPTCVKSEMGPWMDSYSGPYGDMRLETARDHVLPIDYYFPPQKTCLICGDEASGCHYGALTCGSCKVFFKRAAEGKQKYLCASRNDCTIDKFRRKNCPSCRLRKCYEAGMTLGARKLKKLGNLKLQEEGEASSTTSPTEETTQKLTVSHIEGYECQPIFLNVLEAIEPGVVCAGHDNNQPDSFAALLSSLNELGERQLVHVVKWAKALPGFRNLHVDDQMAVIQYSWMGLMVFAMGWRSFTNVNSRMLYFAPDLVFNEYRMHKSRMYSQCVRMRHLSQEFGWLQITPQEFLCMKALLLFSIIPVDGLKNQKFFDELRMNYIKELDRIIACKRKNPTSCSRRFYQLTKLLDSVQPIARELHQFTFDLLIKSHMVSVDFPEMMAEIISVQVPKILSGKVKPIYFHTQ

In the case of `COc1cc([C@@H]2c3cc4c(cc3[C@H](O)[C@H]3COC(=O)[C@H]23)OCO4)cc(OC)c1OC`, the result in experiment [1] was inactive.
With `CCOC(=O)c1ccc(OC(=O)CCCCCN=C(N)N)cc1`, the call in experiment [1] was inactive.
As to `C[C@]12C=CC(=O)C=C1CC[C@@H]1[C@@H]2C(=O)C[C@@]2(C)[C@H]1CC[C@]2(O)C(=O)CO`, in experiment [2], the outcome was inactive.
As for `COC(=O)Nc1nc2ccc(S(=O)c3ccccc3)cc2[nH]1` (configuration not stated), in experiment [3], the Potency result was “inactive”.
Turning to `O=S(=O)(c1cccc2cnccc12)N1CCCNCC1`, in experiment [3], the Potency result is “inactive”. Besides, in experiment [1], the result was inactive.
In the case of `OC(Cn1cncn1)(Cn1cncn1)c1ccc(F)cc1F`, the Potency entry in experiment [3] was “inactive”. The outcome in experiment [2] and in experiment [5] was inactive. For the same molecule, the activation in experiment [4] is 0.0878%.
In the case of `Cc1nnc(NS(=O)(=O)c2ccc(N)cc2)s1`, the molecule was called inactive in experiment [2] and in experiment [7]. Moreover, the activation in experiment [6] is -1.65%.
Consider `CC(C)(C#N)c1cc(Cn2cncn2)cc(C(C)(C)C#N)c1`, for which, in experiment [3], the Potency result was “inactive”.
Consider `NNC(=O)c1ccncc1`, for which, in experiment [3], the Potency entry was “inactive”. For the same molecule, the result in experiment [2] and in experiment [5] was inactive. Moreover, in experiment [4], the activation was -1.09%.
For `O=C(N[C@H](CO)[C@H](O)c1ccc([N+](=O)[O-])cc1)C(Cl)Cl`, in experiment [1], the call was inactive.
For the molecule `CN(C)c1ccc(C(=C2C=CC(=[N+](C)C)C=C2)c2ccc(N(C)C)cc2)cc1`, the Potency in experiment [3] is 20 µM (active) and 22.4 µM (active). Also, the activation in experiment [4] is -0.396% and -10.9%.
Consider `CCc1cc(C(N)=S)ccn1`, for which, in experiment [3], the Potency result is “inactive”. The activation in experiment [4] is 1.04%. For the same molecule, the outcome in experiment [5] was inactive.
Regarding `CC[C@H](C)C(=O)O[C@H]1C[C@@H](C)C=C2C=C[C@H](C)[C@H](CC[C@@H]3C[C@@H](O)CC(=O)O3)[C@H]21`, the molecule was classed as inactive in experiment [2]. Moreover, the activation in experiment [4] was -4.54%.
For the molecule `Nc1ccc(S(=O)(=O)Nc2ccccn2)cc1`, in experiment [3], the Potency result was “inactive”.
